# From PubChem BioAssay AID488890 (Southern Research Specialized Biocontainment Screening …, 2010)
# Screen size: about 320,000 compounds; about 1,300 (0.41%) were called active. About 3% were inconclusive and are not listed. How the calls were made is not given here. Not all results are given here. Results with a measured potency or affinity are listed apart.
# Assay: growth inhibition of non-replicating M. tuberculosis (AID 488890);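 further: plate controls were DMSO cells for no effect and high antibiotic wells for full effect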
# Settings: Mycobacterium tuberculosis non-replicating, at 25 µM, stronger effect = higher value
row,SMILES,inhibition
1,CCN1CCN(c2ccc(NC(=O)c3ccco3)cc2Cl)CC1,-16.6%
2,CCOC(=O)Cc1cc(=O)n2[nH]cc(-c3ccc(Cl)cc3)c2n1,81.6%
3,CCOC(=O)Cc1c(C)nc2c(-c3ccccc3)c(C)[nH]n2c1=O,23.1%
4,CCOC(=O)Cc1c(C)nc2c(C#N)c[nH]n2c1=O,-14.1%
5,CCOC(=O)Cc1c(C)nc2c(-c3cccc(Br)c3)cnn2c1C,-10.5%
6,CC1=CC(C)(C)Nc2ccc(OS(=O)(=O)c3ccc(C)cc3)cc21,-0.67%
7,CN(C)S(=O)(=O)n1ccnc1,-7.18%
8,c1cnc2nc(-c3ccc4c(c3)OCO4)cn2c1,14.6%
9,Oc1ccc(-c2nc3ncccn3c2Nc2ccc3c(c2)OCO3)cc1,0.55%
10,COCCn1c(SCC(=O)NC(=O)NC2CCCC2)nc2ccccc2c1=O,-3.24%
11,CN(C)CCCNC(=O)CC1C[C@H](C(=O)N2CCOCC2)[C@@]2(CCC3CCCC3)c3[nH]c4ccccc4c3CCN2C1=O (some centres undefined),48.7%
12,CC(C)COc1ccc(Br)cc1CNC(C)(C)C,72%
13,CC(C)(C)NCc1ccccc1OCc1cccs1,6.2%
14,C=CCOc1ccc(Br)cc1CNC(C)(C)C,54.2%
15,Cn1nnc(NCc2cc(Br)ccc2OCc2cccs2)n1,24.3%
16,CC1CCCCN1CCn1c(=S)[nH]c2cc3c(cc2c1=O)OCO3 (centres undefined),9.55%
17,Cc1c(/C=C2\NC(=O)NC2=O)c2ccccc2n1C,16.4%
18,O=c1cc(O)n(Cc2ccc(F)cc2)c(=O)[nH]1,-1.55%
19,CCOCCCNC(=O)C1CCC(CNS(=O)(=O)c2cccc3nsnc23)CC1 (centres undefined),-10.5%
20,COc1cccc2cc(C(=O)c3ccccc3)oc12,77.7%
21,COc1ccc(C(=O)c2cc3cccc(OC)c3o2)cc1,70.7%
22,O=C(COc1ccccc1Cl)N1CCN(C(=O)c2ccco2)CC1,6.78%
23,CCOCCOC(=O)c1[nH]c2c(c1C)C(=O)CC(c1cccs1)C2 (centres undefined),5.49%
24,Cc1[nH]c2ccc(Br)cc2c(=O)c1CN1CCCCC1,6.69%
25,O=C(O)CC(Cc1ccc(Cl)cc1)C(=O)Nc1ccc([N+](=O)[O-])cc1 (centres undefined),7.55%

row,SMILES,inhibition
1,O=C(Cc1ccc([N+](=O)[O-])cc1)Nc1ccc(Cl)cc1,12.6%
2,O=C(CCNC(=O)c1ccc([N+](=O)[O-])cc1)Nc1ccc(F)cc1F,69.1%
3,O=C(C/C=N\OCc1ccc(Cl)cc1Cl)Nc1ccccc1,55.5%
4,COC(=O)C(/C=N/OCc1ccc([N+](=O)[O-])cc1)NC(=O)c1ccccc1 (centres undefined),1.7%
5,CO/N=C/CC(=O)Nc1ccc(F)cc1F,-1.66%
6,O=C(NCCCCc1ccccc1)C1CC(c2cccc(F)c2)=NO1 (centres undefined),9.38%
7,Nn1c(-c2ccccc2)nc2ccccc2c1=O,-12.5%
8,O=C(O)c1cnc(-c2ccccc2)nc1Sc1cccc(Cl)c1,53.3%
9,CCC(CC)NC(=O)COC(=O)c1cc(SC)ccc1Cl,28.5%
10,CCOc1ccccc1N1CCN(CC(O)COC2CCCc3ccccc32)CC1 (centres undefined),59.7%
11,CN(C)C(=O)CSc1nnc([C@H](Cc2c[nH]c3ccccc23)NC(=O)OC(C)(C)C)o1,-0.86%
12,CC(CCc1ccc(O)cc1)NC1c2ccccc2-c2ccccc21 (centres undefined),43.3%
13,CC(C)=N/N=C1\NC(=O)C(C)S1 (centres undefined),54%
14,O=C(CNC(=O)N1CC(=O)Nc2ccccc21)Nc1ccccc1F,-10.2%
15,N=C1S/C(=C\c2ccco2)C(=O)N1c1ccc2c(c1)OCO2,0.43%
16,COc1ccc(/C=C2\SC(=N)N(c3nccs3)C2=O)cc1OC,-5.11%
17,CN(C1CCCCC1)S(=O)(=O)c1cccc(C(=O)Nc2ccccn2)c1,25.5%
18,CCOP(=O)(Cc1cc(C(=O)CC)c(C)o1)OCC,-21.9%
19,O=[N+]([O-])c1cccnc1Sc1ccc(F)cc1,18.3%
20,CC(C)(C)c1csc(Sc2ncccc2[N+](=O)[O-])n1,19.4%
21,Cc1ccc(Sc2ncccc2[N+](=O)[O-])cc1,23.3%
22,O=c1ccnc(Sc2ncccc2[N+](=O)[O-])[nH]1,37.6%
23,CCn1c(=O)n(-c2ccc(Cl)cc2)c(=O)c2c3c(sc21)COC(C)(C)C3,5.56%
24,O=C(COC(=O)Cc1ccsc1)Nc1ccc(Cl)cc1F,70.1%
25,CC(C)(C)OC(=O)CNC(=O)c1[nH]cnc1C(=O)NC1CCNCC1,-8.53%

row,SMILES,inhibition
1,Cc1ccc(OCCCC(=O)NCc2ccco2)cc1,53.7%
2,COc1ccc(OCCCC(=O)NCc2ccco2)cc1,56.7%
3,CC1CCN(C(=O)c2cc3c(=O)n4ccccc4nc3s2)CC1,-10.7%
4,CCCCN(C)Cc1c(C)[nH]c2ccc(C)cc2c1=O,3.45%
5,CC(CCc1ccccc1)NC(=O)c1ccc(F)cc1 (centres undefined),65.9%
6,CN(C)CCCN(C(=O)c1ccc(S(=O)(=O)N2CCCCC2)cc1)c1nc2cc3c(cc2s1)OCO3,20.6%
7,CSCCOC(=O)COc1ccc(/C=N/NC(=O)c2nn(C)cc2Cl)cc1,75.7%
8,CC(C)c1ccc(/C=N/NC(=O)c2c(Cl)cnn2C)cc1,-10.4%
9,COc1cc(CN2CCN(Cc3ccc(SC)cc3)CC2)cc(OC)c1O,-26.9%
10,N/C(=N\N=C\c1cccs1)SC1CC(=O)N(c2cccc([N+](=O)[O-])c2)C1=O (centres undefined),-1.1%
11,COc1ccc(N(CN2C(=O)c3ccccc3C2=O)C(=O)C(C)C)cc1,2.08%
12,O=C(Nc1ncc(Cc2ccccc2Cl)s1)c1ccc([N+](=O)[O-])cc1,-27.1%
13,CC(C)C(=O)Nc1ncc(Cc2ccc(Cl)cc2)s1,32.4%
14,Cc1ccc(C(=O)Nc2ncc(Cc3ccccc3)s2)o1,32.2%
15,O=C(Nc1ncc(Cc2ccccc2)s1)C1COc2ccccc2O1 (centres undefined),64%
16,Cc1ccc(C(=O)Nc2ncc(Cc3ccc(F)cc3)s2)o1,13.4%
17,Cc1ccc(Cc2cnc(NC(=O)c3ccco3)s2)cc1,79%
18,CC(=O)Nc1ncc(Cc2cccc(Cl)c2)s1,36.5%
19,CC(C)C(=O)Nc1ncc(Cc2ccccc2Cl)s1,4.24%
20,O=C(CSc1oc(-c2ccc(F)cc2)nc1S(=O)(=O)c1ccccc1)NCC1CCCO1 (centres undefined),-4.84%
21,CCc1cc(CNC(=O)c2ccc(OC3CCN(CCc4ccccc4)CC3)cc2)on1,4.71%
22,CN(CC(=O)Nc1cccc(F)c1)C(=O)c1ccccc1Cc1ccccc1,-4.13%
23,O=C(NCc1ccco1)c1cccc(S(=O)(=O)N2CCCCC2)c1,16.4%
24,CCN1CCN(C(=O)/C(=C/c2ccco2)NC(=O)c2ccccc2)CC1,-2.48%
25,O=C(CCC(=O)N1CCOc2ccccc21)N1CCCCC1,-34.4%

row,SMILES,inhibition
1,CN(C)CCCN(C(=O)c1ccc(N2C(=O)CCC2=O)cc1)c1nc2c(F)cccc2s1,-7.06%
2,CCN1CCCC1CNC(=O)C(=O)NC(C)c1ccccc1 (centres undefined),5.13%
3,COCc1cc(=O)[nH]c(SCC(=O)c2ccccc2)n1,-7.52%
4,O=C(O)c1cccc(-n2sc3ccccc3c2=O)c1,-0.63%
5,O=c1c2ccccc2sn1-c1ccc(F)cc1,-1.44%
6,CC1(C)CC(=O)C2=C(C1)OC1=C(C(=O)CC(C)(C)C1)C2c1ccccc1,-3.44%
7,Cc1ccc(NC(=O)CN2CCCCCC2)cc1Br,5.31%
8,CN(CC(=O)Nc1ccc(S(N)(=O)=O)cc1)C1CCCCC1,-0.54%
9,COc1ccc(NC(=O)CN(C)C2CCCCC2)cc1Cl,33.9%
10,Cc1ccc(NC(=O)CN(C)C2CCCCC2)cc1Cl,72.6%
11,CCC(=O)Nc1ccc2oc(-c3cccc(C)c3)nc2c1,-26.3%
12,COCC(=O)Nc1ccccc1C(=O)Nc1ccc(OC)cc1,-1.58%
13,COc1ccc(CCN(C)C2CCCN(S(C)(=O)=O)C2)cc1OC (centres undefined),-23.7%
14,O=C(CN1CCN(c2ccccc2F)CC1)c1c[nH]c2ccccc12,4%
15,COc1ccc(-n2nc(C(=O)NCC(=O)N3CCN(c4ccc(F)cc4)CC3)c3ccccc3c2=O)c(OC)c1,3.71%
16,N#Cc1ccc(C(=O)CN2CCN(c3ccccc3)CC2)cc1,3.58%
17,COc1ccc(N2CCN(C(=O)C3CCN(C(=O)c4ccc([N+](=O)[O-])cc4)CC3)CC2)cc1,21.3%
18,CS(=O)(=O)N(CC(=O)N1CCN(c2ccc(F)cc2)CC1)c1cccc(Cl)c1,-4.05%
19,O=C(NCc1cccnc1)c1ccc(S(=O)(=O)N2CCCCCC2)cc1,5.4%
20,CCOCC(=O)Nc1ccc(Br)c(C)c1,78.4%
21,Cc1ccc(NC(=O)CCC(=O)NNC(=O)COc2ccccc2)cc1C,-33.1%
22,Cc1ccc(NC(=O)COc2ccccc2C=O)cc1Cl,11.5%
23,COCC(=O)Nc1ccc(C)c(Cl)c1,57.3%
24,COc1cc(NC(=O)COc2ccc(-n3ccnc3)cc2)cc(OC)c1,57.6%
25,O=C(COc1ccc(-n2ccnc2)cc1)Nc1cccc(F)c1,62.5%

row,SMILES,inhibition
1,Cc1ccc(NC(=O)COc2ccccc2C(=O)Nc2ccccc2)cc1Cl,-4.97%
2,CC(C)c1ccc(NC(=O)COc2ccccc2)cc1,75.1%
3,CC(C)n1ncc(C(N)=O)c1N,-11%
4,O=C(CO/N=C/c1c(Cl)cccc1Cl)NNC(=O)c1ccc(Cl)cc1,-1.83%
5,CCn1ccnc1CN(C)C(=O)CCc1nnc(CCC2CCCCC2)o1,6.59%
6,Cc1cccc(-n2c(-c3ccncc3)n[nH]c2=S)c1C,13.2%
7,Nc1nc(SCCC(F)=C(F)F)n[nH]1,2.3%
8,Cc1cccc(OCC(=O)Nc2ccc3nc(C)sc3c2)c1,75.1%
9,Cc1nc2ccc(NC(=O)Cc3cccc(F)c3)cc2s1,3.01%
10,O=C(CC(Nc1ccc(Cl)cc1)C(=O)O)c1ccccc1 (centres undefined),58.9%
11,O=C(CC(Nc1ccccc1)C(=O)O)c1ccccc1 (centres undefined),28.9%
12,CC(=O)c1ccccc1OCc1ccc(S(=O)(=O)Cc2ccccc2)cc1,46%
13,O=C(NCc1ccccc1F)C1CCCN1C(=O)Nc1ccc(F)cc1 (centres undefined),5.39%
14,CC1CN(C(=O)COc2ccc3ccccc3c2Br)CC(C)O1 (centres undefined),3.67%
15,O=C(NCc1cccnc1)C(=O)N/N=C/c1ccccc1[N+](=O)[O-],0.97%
16,CC(=O)[C@@]1(O)CCC2C3CC=C4C[C@@H](O)CC[C@]4(C)C3CC[C@@]21C (some centres undefined),-5.65%
17,Cc1nnc(SCc2nnc(-c3cccs3)o2)n1C,-12.8%
18,COc1cccc(C(=O)CSc2nnc(-c3cccs3)o2)c1,65%
19,Cc1nnc(SCc2nnc(-c3cccs3)o2)s1,72.4%
20,CCSc1nnc(-c2cccs2)o1,58.5%
21,Clc1ccc(Cc2nnc(-c3ccccc3Br)o2)cc1,69.1%
22,Clc1ccc(Cc2noc(-c3cccs3)n2)cc1,78.5%
23,c1csc(-c2nnc(COc3ncnc4sccc34)o2)c1,10.4%
24,Fc1ccc(CSc2nnc(-c3ccncc3)o2)cc1,73.6%
